# In the library only some 7% were active in any assay of this set; here they are far more common.
# Integrin act MD: qHTS for Activators of Integrin-Mediated Alleviation for Muscular Dystrophy; 350,000 compounds, 0.064% hits; Potency, µM (highest dose often 38.3 µM), without a hit: at the top dose activation, most hits filed as activators; alpha7betagal myoblasts, beta-gal FDG fluorescence, 48 h;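 also: potency is read from the fitted curve at half-maximal effect; 100% = response of the positive control SU9516; nearly all actives have a fitted effect of over 60% in size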
#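 alpha7betagal+/- myoblasts (passage 13, 250/well) treated 48 h at 37C with compounds at 1:260 dilution of DMSO stock. Lysed, then beta-galactosidase activity read as FDG fluorescence (ex 480/em 540) after 30 min, with pre-read for autofluorescence.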
# ATXN viability: Viability Counterscreen for Primary qHTS for Inhibitors of ATXN expression; S2 cells (HEK-293 line with an ATXN2-luciferase reporter) viability, CellTiter-Fluor protease fluorescence, 24 h; Potency, µM (titrated, usually from 56.7 µM), usual class: cytotoxic; 400,000 compounds, 0.49% hits; also: potency is read from the fitted curve at half-maximal effect; nearly all actives have a fitted effect of over 40% in size
# DRD3 antagonist: qHTS of D3 Dopamine Receptor Antagonist: qHTS; AID 652054, 2013; 360,000 compounds, 2.5% hits; D3R cells, DiscoveRx beta-arrestin luminescence, antagonist mode; active compounds read low; D(3) dopamine receptor (Homo sapiens), P35462; max response, negative = inhibition, %; in the data active = max response below about -50%; inconclusive = no clear call, values can overlap the other calls; also: % is scaled to controls: 0 for no effect and ±100 for the full control effect
# Target sequence (P35462 whole entry, looked up): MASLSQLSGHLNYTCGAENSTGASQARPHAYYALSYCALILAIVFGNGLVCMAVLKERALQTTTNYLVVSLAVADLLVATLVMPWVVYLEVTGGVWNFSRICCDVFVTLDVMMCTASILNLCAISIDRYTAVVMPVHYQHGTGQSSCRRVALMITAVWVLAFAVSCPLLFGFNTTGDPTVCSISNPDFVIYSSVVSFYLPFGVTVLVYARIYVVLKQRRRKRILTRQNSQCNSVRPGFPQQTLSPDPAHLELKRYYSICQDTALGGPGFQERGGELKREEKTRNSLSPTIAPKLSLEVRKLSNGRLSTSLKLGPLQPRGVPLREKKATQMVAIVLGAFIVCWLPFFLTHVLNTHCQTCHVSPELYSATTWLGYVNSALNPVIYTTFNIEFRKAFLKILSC
#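 Cells expressing the human receptor were seeded at 1500 cells/well, incubated overnight at 37 degrees C in 5% CO2, then exposed to library compounds with dopamine controls for 90 minutes at 37 degrees C before luminescent detection.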
# IL-1B inflam inh: qHTS for Inhibitors of Inflammasome Signaling: IL-1-beta AlphaLISA Primary Screen; THP-1 LPS/ATP IL-1B secretion, AlphaLISA, 16 h; active compounds read low; activity change, % at 57.5 µM; 360,000 compounds, 4.7% hits; AID 743279, 2014; in the data active = activity change below about -50%; inconclusive = mostly about -30% to -49%; also: % is scaled to controls: 0 for no effect and ±100 for the full control effect
#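 THP-1 cells pretreated 1 hr with compounds (up to 57.5 uM final), then stimulated with LPS (250 ng/mL final) plus ATP (1.25 mM final); secreted IL-1B measured by AlphaLISA after 16 hr, decreased signal indicating inhibition.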
# DRD3 agonist: qHTS of D3 Dopamine Receptor Agonist: qHTS | 410,000 compounds, 0.58% hits | AID 652048, 2013 | max activation, % | D3R DiscoveRx beta-arrestin cells, luminescence, 90 min | D(3) dopamine receptor (Homo sapiens), P35462; in the data active = max activation above about 30%; also: 0% is about no effect
#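 Cells at 1500/well, incubated overnight, then treated with pinned compounds (dopamine as control) for 90 min at 37 degrees C. DiscoveRx reagent added for 30 - 60 minutes at room temperature; luminescence read.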
# ATXN2 expr inh: Primary qHTS for Inhibitors of ATXN expression; 360,000 compounds, 0.72% hits; HEK-293 ATXN2-luciferase reporter, luminescence, 24 h; Potency, µM (doses to about 57 µM), for the others: at the top dose activity change, negative = inhibition, actives largely listed as inhibitors; also: potency is read from the fitted curve at half-maximal effect; % is scaled to controls: 0 for no effect and ±100 for the full control effect; nearly all actives have a fitted effect of over 55% in size
#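 qHTS (up to 57 uM final) was run with 24 h compound exposure of reporter cells at 37 °C. Each well was multiplexed: SteadyGlo luminescence measured ATXN2-luciferase expression after a fluorogenic Gly-Phe-AFC viability readout (25 uM final).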
# The depositor's hits bear a star; i = inactive; u = inconclusive; x = no result shown; [ ] = dose if it differs, or a comment. Unless noted, calls follow the shape of the dose curve; as a rule, active = well fitted curve in the direction sought with a large enough effect; inconclusive = small, poorly fitted or top-dose-only effect, or another doubt; inactive = no such curve, though single readings can be large; an effect the other way counts as inactive or inconclusive.
SMILES,Integrin act MD,ATXN viability,DRD3 antagonist,IL-1B inflam inh,DRD3 agonist,ATXN2 expr inh
CN(C(=O)c1ccc(NC(=O)Cc2ccc(NC(=O)C3CCN(C(=O)c4ccccc4)CC3)cc2)cc1)C1CC1,-19.6%,i,-98.6*,x,-45.1,-9.9%
COc1ccc(CNCc2cccc3ccccc23)cc1,-70.7%,i,-60.0*,-21.6,-7.9,x
COc1cccc(NC(=O)CCN2CCN(c3ccccc3)CC2)c1,x,x,x,x,14.9,x
CC(C)CC(=O)Nc1n[nH]c2c1CN(C(=O)C1CCN(C)CC1)C2(C)C,x,x,x,x,x,1.09µM*
COc1ccc([N+](=O)[O-])cc1NC(=O)CCN1CCN(c2ccccc2OC)CC1,-13.4%,i,-75.5*,15.2,5.8,0.3%
CN1CCN(C2=Nc3c(Cl)cc(Cl)c4cccc2c34)CC1,u,i,-21.4,-53.3*,-8.0,x
CCOC(=O)c1c(C)[nH]c(C(=O)OC/C(O)=C(\C#N)c2nc3ccccc3[nH]2)c1C,6.0%,u,-52.3*,-2.0,-1.2,-8.7%
COc1ccc(CN(C(=O)CCC(=O)N2CCCCC2)c2nccs2)cc1OC,15.1%,i,10.2,25.3,-5.2,0.9%
CCCC1(c2ccccc2)NC(=O)NC1=O (stereo not given),-13.4%,i,-6.8,0.9,8.2,2.9%
O=C(O)C1CCN(c2ccc(S(=O)(=O)N3CCCCC3)cc2[N+](=O)[O-])CC1,0.0%,i,-12.1,9.8,-4.3,-2.3%
CC(C(=O)NCC1CCCCC1)N1CCc2ccccc2C1 (stereo not given),-37.3%,i,-77.5*,-2.7,-11.3,-15.8%
O=C(c1cccc(O)c1)N1CCN(C(=O)C2CC2)CC1,2.9%,i,-8.1,12.8,1.0,0.9%
CCOc1ccccc1C(=O)N1CCN(C(c2ccccc2)c2ccccc2)CC1,u,i,5.8,-83.3*,13.5,0.0%
O=C(Nc1nccs1)c1ccccc1N=Cc1ccccc1,28.5%,i,16.9,-7.5,-0.6,18.4%
CCCN(CCC)CCNC(=O)CCC(=O)Nc1ccc2nc(N3CCOCC3)cc(C)c2c1,u,x,-65.8*,-15.7,-42.7,13.1%
O=C1NC(=S)SC1=Cc1cccs1,4.7%,u,u,-5.4,-8.6,-2.3%
Cc1cccc(OCC2CCCN(Cc3nc(C4CC4)no3)C2)c1 (stereo not given),-17.8%,i,-7.7,22.2,-1.3,x
Cc1nn(CC(=O)N2CCOCC2)c(C)c1[N+](=O)[O-],-11.7%,i,2.3,-11.2,0.7,-3.1%
COc1ccc(-c2nc(C#N)c(N3CCN(C(=O)c4ccco4)CC3)o2)cc1OC,-0.5%,i,12.4,-1.2,-10.5,x
CC(NC(=O)CN1CCN(Cc2cccc(F)c2)CC1)c1ccccc1 (stereo not given),-19.7%,i,-26.2,11.7,-24.9,0.1%
O=C(Nc1ccccc1Cl)C1CCN(Cc2cnn(-c3ccccc3)c2-n2cccc2)CC1,-29.0%,i,-79.8*,-22.2,2.8,40.9%
O=C(Nc1ccc(-n2cnnn2)cc1)C1CCCN1C(=O)Nc1ccc(Br)cc1 (stereo not given),3.7%,i,-7.5,-57.7*,-7.1,-1.2%
CCC(=O)N1CCN(c2ccc(NC(=O)c3ccco3)cc2Cl)CC1,-1.1%,i,-8.5,i,1.1,24.0%
CC1Cc2ccccc2N1c1ncnc(N)c1[N+](=O)[O-] (stereo not given),u,u,5.0,-91.9*,-1.2,x
O=C(Nc1ccccc1C(=O)O)c1ccccc1,-23.9%,i,-13.5,43.8,12.8,4.1%
SMILES,Integrin act MD,ATXN viability,DRD3 antagonist,IL-1B inflam inh,DRD3 agonist,ATXN2 expr inh
COc1cc2c(cc1OC)C(c1ccc(-c3cc(Cl)ccc3Cl)o1)=NCC2,-19.3%,u,26.8,-93.5*,10.4,u
O=c1oc(CCCO)cc2ccc(C#Cc3ccsc3)cc12,0.0%,u,58.9,-7.5,27.1,11.3%
CCCCCOC(=O)CSc1nc2sc3c(c2c(=O)n1Cc1ccccc1)CC(C)(C)OC3,x,i,x,x,4.3,14.2%
O=C1NCCN/C1=C\C(=O)c1ccc(Cl)cc1,1.2%,i,6.8,-10.8,5.1,79.7%
O=C(O)c1ccc(CNCc2cccc(Cl)c2)cc1,20.8%,u,5.6,8.1,-1.8,u
COc1ccc(CNc2nc(=S)[nH]c3cc(OC)c(OC)cc23)cc1,-20.6%,u,19.7,-6.2,-0.4,x
COc1cccc(-c2nc(-c3ccccc3)nc(N3CCN(C)CC3)c2C#N)c1,-55.1%,i,7.2,-61.3*,-8.7,-35.3%
COCCCNC(=O)c1ccccc1Oc1ccccc1,-17.1%,i,u,14.1,0.5,-4.7%
N#C/C(=N\Nc1cccc([N+](=O)[O-])c1)C(=O)c1ccc(Br)cc1,-57.8%,u,u,-64.0*,-3.6,9.47µM*
Cc1ccc(NC(=O)C2(c3ccc4c(c3)OC(F)(F)O4)CC2)nc1-c1cccc(C(=O)O)c1,x,x,x,x,x,0.0863µM*
CCN(CC)S(=O)(=O)c1cccc(-c2cn3cc(C)ccc3n2)c1,7.3%,i,19.4,-21.9,4.3,31.7%
Cc1ccc(S(=O)(=O)N2CCN(C(=O)c3ccc(N4CCCCC4)c([N+](=O)[O-])c3)CC2)cc1,u,i,-16.6,-61.9*,-4.5,-9.2%
Cc1cccc(C)c1-n1ncc(C(=O)NCCN2CCOCC2)c1C1CCN(C(=O)OC(C)(C)C)CC1,x,i,x,x,0.2,8.0%
Cc1ncc(-c2ccnc(Nc3ccc(S(C)(=O)=O)cc3)n2)n1C(C)C,x,x,x,x,x,3.43µM*
